KB-3-1 tox: kills parental KB-3-1 adenocarcinoma cells | KB-3-1 viability, CellTiter-Glo ATP luminescence, 72 h | Potency, µM (highest dose often 46.1 µM), most hits filed as cytotoxic | 400,000 tested, 1.4% active; note: % is set by controls: 0 for no effect and ±100 for the full control effect; nearly all actives have a fitted effect of over 60% in size
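KB-3-1 parental drug-naive adenocarcinoma cells in DMEM/10% FBS, incubated 72 h at 37 C with pin-transferred compounds across a concentration series. Viability by CellTiter-Glo luminescence; concentration-response curves fitted after normalization.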
HT1080-NT tox: kills 2HG-producing HT-1080-NT fibrosarcoma cells; 360,000 tested, 1.6% active; HT-1080-NT fibrosarcoma viability, CellTiter-Glo ATP luminescence, 48 h; AID 686970; Potency, µM (top dose mostly 46.1 µM), inactives show at the top dose activity, negative = less viability, most hits filed as cytotoxic;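 note: NT is the 2HG producing partner of a matched IDH1 knockdown line; 0% = DMSO-treated cells and -100% = media-only wells without cells; nearly all actives have a fitted effect of over 55% in size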
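A 48-hour cytotoxicity screen used HT-1080-NT cells plated 2 hours before compound delivery. ATP-based CellTiter-Glo luminescence measured viability, normalized to DMSO and no-cell controls.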
HT1080 IDH1KD tx: toxicity to HT-1080 IDH1 knockdown cells (counter line) | AID 686971 | Potency, µM (series often up to 46.1 µM), inactives show top-dose activity, negative = toxicity, actives largely listed as cytotoxic | 360,000 tested, 2% active | HT-1080 IDH1 knockdown viability, ATP luminescence, 48 h;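 note: 0% = DMSO wells and -100% = cell-free medium wells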
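Assay cells: HT-1080 with IDH1 knockdown, 750 per well, RPMI/5% FBS. Exposure: 48 h at 37 °C following 2 h pre-incubation. Read: CellTiter-Glo luminescence; fitted concentration-response, curve class assigned.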
KB-V1 cytotox: kills drug-selected multidrug resistant KB-V1 cells; KB-V1 MDR cells viability, CellTiter-Glo, 72 h; Potency, µM (series often up to 46.1 µM), most hits filed as cytotoxic; 400,000 tested, 3.4% active; note: % is set by controls: 0 for no effect and ±100 for the full control effect; nearly all actives have a fitted effect of over 60% in size
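Readout: CellTiter-Glo luminescence, 10 min after addition. Cells: KB-V1 MDR subline, 72 h at 37 degrees C with compound. Analysis: corrected, normalized data fitted to concentration-effect curves.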
SW480 rerep: induces DNA re-replication in SW480 colon adenocarcinoma cells | SW480 DNA re-replication, Hoechst DNA content imaging, 48 h | Potency, µM (highest dose often 46.1 µM), for inactives: top-dose re-replication activation, most hits filed as activators | 340,000 tested, 1.8% active; note: % of control where 0% means no effect; nearly all actives have a fitted effect of over 55% in size
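Cells (250 per well) received 23 nL compound or DMSO by pin tool and were kept 48 hr at 37 C, 5% CO2. Nuclei were then stained with Hoechst for 40 min and scanned for DNA content.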
MCF10A rerep: DNA re-replication induction in MCF 10a cells | MCF 10A DNA re-replication, Hoechst nuclear intensity, 48 h | Potency, µM (series often up to 46.1 µM), inactives show top-dose activity, positive = re-replication, most hits filed as activators | 350,000 tested, 2.9% active; note: % of control where 0% means no effect; nearly all actives have a fitted effect of over 50% in size
Numbers without * were called inactive; i = inactive; u = inconclusive; x = not tested or not shown; [ ] = dose if it differs, or a comment. Hits are enriched below; roughly 8% of the tested compounds scored in any of these assays. Calls come from the whole dose curve; as a rule, active = well fitted curve in the direction sought with a large enough effect; inconclusive = small, poorly fitted or top-dose-only effect, or another doubt; inactive = no such curve, though single readings can be large; an effect the other way counts as inactive or inconclusive. Potency is the fitted concentration of half-maximal effect.

SMILES	KB-3-1 tox	HT1080-NT tox	HT1080 IDH1KD tx	KB-V1 cytotox	SW480 rerep	MCF10A rerep
Cc1ccsc1/C=N/Nc1nc2ccccc2s1	i	u	-26.3%	i	-3.2%	0.0%
COc1cc(/C=C/C(=O)N2CCC=CC2=O)cc(OC)c1OC	u	5.8µM*	4.11µM*	u	u	8.2µM*
COc1cccc(CNC(=O)COC(=O)c2nn(C)c(=O)c3ccccc23)c1	i	8.2%	2.1%	i	-8.2%	-2.1%
Cc1c(NC(=O)C(C)OC(=O)c2cc(-c3cccc4ccccc34)nc3ccccc23)c(=O)n(-c2ccccc2)n1C (stereo not given)	i	-7.5%	-1.8%	9.2µM*	-52.7%	u
O=c1c2ccccc2nc2c3ccccc3c3nncn3n12	u	7.2%	-0.7%	7.31µM*	0.2%	0.5%
Cc1onc(-c2ccccc2Cl)c1C(=O)Nc1nc2ccc(S(C)(=O)=O)cc2s1	i	14.6µM*	u	i	0.8%	-3.9%
Cc1ccc(C(C(=O)NC2CCCC2)N(C(=O)Cc2cccs2)c2ccc(C)c(C)c2)o1 (stereo not given)	i	0.0%	u	20.6µM*	u	0.6%
Cc1cc(C)c(S(=O)(=O)/N=C2\C=CC(=O)C(Cl)=C2)c(C)c1	i	-29.5%	-17.1%	i	3.1%	12.6µM*
Cc1ccc(NC(=S)N/N=C2\CC(C)(C)Oc3ccc(O)cc32)cc1	i	-22.0%	-5.0%	i	-176.1%	20.6µM*
Cc1ccccc1OCC(=O)Nc1cc(-c2cccc(Br)c2)nn1-c1ccccc1	i	x	x	u	x	x
CCOC1=C2CN(S(=O)(=O)c3ccc(C)cc3)C(c3cccc(Cl)c3)CC2N(S(=O)(=O)c2ccc(Cl)cc2)C(c2ccccc2)C1 (stereo not given)	5.17µM*	13.3%	18.2%	i	x	x
COc1ccc2nc(SCC(=O)c3c(C)[nH]c4ccccc34)nc(C)c2c1	i	x	x	u	x	x
CN1CC=C2C(C#N)=C(N)C(C#N)(C#N)C(c3cccc(Cl)c3Cl)C2C1 (stereo not given)	i	-2.3%	-8.5%	20.6µM*	5.9%	u
O=C(N/N=C/c1ccccc1)c1ccco1	i	-5.6%	-12.4%	u	1.2%	0.1%
O=C(C[n+]1cccc2cc(Cl)ccc21)c1cccc([N+](=O)[O-])c1	i	x	x	u	x	x
CC(=O)N1CCC2(CC1)C/C(=N\NC(=S)Nc1ccc(C)cc1)c1cc(O)ccc1O2	u	u	u	i	27.8%	23.1µM*
Cc1ccc(N2CC(c3nnc(Cc4ccc(Cl)cc4)o3)CC2=O)cc1 (stereo not given)	i	x	x	i	x	x
CN(C)CCCN(C(=O)COc1ccc(Cl)cc1)c1nc2cc3c(cc2s1)OCO3	i	u	u	i	u	8.7%
CCCCN(C(=O)CCC(=O)O)C1CC(=O)N(c2ccc(OCCC)cc2)C1=O (stereo not given)	i	22.7%	15.6%	i	-2.7%	-5.5%
CCN(CC)CCNc1nc2c(c(=O)n(C)c(=O)n2C)n1C/C=C(/C)Cl	i	-0.3%	3.9%	i	0.1%	16.4µM*
CCOC(=O)/C=C/C(=O)Nc1ccc(Oc2ccccc2)cc1	i	7.31µM*	16.4µM*	i	18.1%	16.4µM*
O=C(COC(=O)c1ccccc1OCc1cccc(Br)c1)Nc1ccc(Br)cc1	u	x	x	i	x	x
Cc1cc(F)ccc1NC(=O)CCSc1nc(-c2ccco2)cc(C(F)(F)F)n1	i	x	x	i	x	x
CNc1cc(C)c(C#N)c2nc3ccccc3n12	i	-3.9%	-18.3%	i	u	27.0%
CCCCN1C2=NCCCN2c2cc(C)c(C)cc21	i	-11.5%	3.0%[9.24 µM]	u	-2.0%	0.1%
SMILES	KB-3-1 tox	HT1080-NT tox	HT1080 IDH1KD tx	KB-V1 cytotox	SW480 rerep	MCF10A rerep
CCCCn1c(O)c(/C=C2\C=NN=C2c2ccccc2)sc1=S	i	-14.6%	-25.2%	i	u	10.3µM*
CCN1C[C@@H]2[C@@H]3C(=O)N(C)C(=O)[C@@H]3[C@](CC)(C(=O)OC)N2C1=NCc1ccccc1	i	8.3%	7.9%	i	-27.7%	-4.6%
COc1cc2c(-c3ccc(O)cc3)nc3c(c(C)nn3-c3ccccc3)c2cc1OC	u	-19.4%	-25.9%	3.66µM*	u	14.6µM*
O=C(c1ccc2ccccc2c1)N1CCN(c2ccc(O)cc2)CC1	i	-8.4%	-10.9%	23.1µM*	6.0%	u
Cc1oc(C)c2c(=O)ccc3c(c12)OC(N)=C(C#N)C3c1ccccc1 (stereo not given)	i	-5.1%	-8.7%	i	-1.5%	u
COc1ccc(NC(=O)C(C)n2nc(C)c3c(C)n(-c4ccccc4)nc3c2=O)cc1Cl (stereo not given)	i	x	x	i	x	x
O=C(NC1CCCC1)C(c1ccc(F)cc1)N(C(=O)Cc1cccs1)c1ccc2c(c1)OCCO2 (stereo not given)	i	-0.1%	2.6%	i	21.5%	u
Cn1c(NCCN2CCCC2)nc2cc(-c3cccc(C(F)(F)F)c3)sc2c1=O	i	20.6µM*	u	i	x	x
NC(=O)c1ccccc1NC(=O)/C=C/c1ccc(Cl)cc1	i	u	u	14.6µM*	-1.4%	18.4%
O=C1c2cccc3c(N4CCCCC4)ccc(c23)C(=O)N1c1ccccc1O	i	-9.8%	-7.5%	i	18.4µM*	5.8µM*
O=C(CCCSc1ccccc1)Nc1ccc(Cl)c(S(=O)(=O)N2CCOCC2)c1	u	0.7%	-18.4%	2.59µM*	3.1%	13.7%
O=C(NC(c1ccc2ccccc2n1)c1cccs1)C1CCN(Cc2cccc(C(F)(F)F)c2)CC1 (stereo not given)	u	u	16.4µM*	u	x	x
COc1cccc(CN2CCN(Cc3cc(OC)c(OC)cc3[N+](=O)[O-])CC2)c1	i	6.8%	1.7%	20.6µM*	4.6%	13.1%
CSc1ccc(CNC(=O)C2CCCN(S(=O)(=O)N(C)c3ccc(F)cc3)C2)cc1 (stereo not given)	16.4µM*	x	x	i	x	x
CS(=O)(=O)c1ccc(S(=O)CC(=O)OCc2ccccc2)c([N+](=O)[O-])c1 (stereo not given)	i	5.8µM*	4.11µM*	i	-39.9%	4.11µM*

Assay outcomes as filed in PubChem.
